Test results: PubChem BioAssay (NCATS)
Results filed as inconclusive are left out. Entries that show only a call come without a potency. Activity calls are given as the source filed them. Calls come from the whole dose curve; as a rule, active = well fitted cell-killing curve with a large enough effect; inconclusive = small, poorly fitted or top-dose-only effect; inactive = flat fitted curve, though single readings scatter.

Assay: Cellular viability qHTS for adrenocortical cancer (ACC) cell line NCI-H295R (AID 1963990); note: nearly all actives have a fitted effect of over 60% in size
Settings: CellTiter-Glo ATP luminescence, 48 h; series mostly up to 46.1 µM
Excerpt: PI: Naris Nilubol, MD Surgical Oncology Program, National Cancer Institute (NCI) National Institute of Health (NIH), Bethesda, Maryland Adrenocortical cancer (ACC) is a rare malignancy with poor survival outcomes and few treatment options. Currently, mitotane is the only FDA-approved therapy for ACC. Although adjuvant radiation therapy is rarely utilized, it has the potential to improve survival in select cases. Through a quantitative high-throughput drug screen (qHTS), we identified auranofin (AF), a thioredoxin reductase (TXNRD) inhibitor, as a promising candidate drug. This study aims to evaluate whether AF can enhance the efficacy of radiation therapy in the treatment of ACC. Two human ACC cell lines, SW-13 and NCI-H295R, were screened using the National Center for Advancing Translational Sciences (NCATS) Pharmaceutical Collection (NPC) and the Mechanism Interrogation PlatE (MIPE) library (~4,991 compounds). CellTiter-Glo (Cat # G7570, Promega, Madison, WI) was utilized to measure cell viability. Described herein are the results of the corresponding viability assay.
PROTOCOL TABLE (as described by Inglese J, Shamu CE and Guy RK. 2007) SEQUENCE No. (e.g., 1, 2, 3, etc.); […] (e.g., Cells, Incubation, Reagent, etc.); VALUE; DESCRIPTION. 1; Cells; 5 uL; white, solid-bottom, 1536-well tissue-culture treated plates. 2; Time; overnight culture at 37C with 5% CO2. 3; Compounds and control; 23 nL; Kalypsis pin tool (Wako USA) equipped with a 1536-well pin head to transfer to the assay plates. 4; Time; 48 hours; 37C with 5% CO2. 5; Reagent; 4 uL; CellTiter-Glo luminescent substrate mix. 6; Time; 20 min at room temperature. 7; Detection; Luminescence; ViewLux plate reader NOTES (numbers refer to Sequence numbers above) 1. NCI-H295R cells were harvested from a T175 flask and resuspended in ITS-supplemented DMEM serum-free medium at a concentration of 300 000 cells/mL. Then 5 uL of resuspended cells were dispensed into each well of white, solid-bottom, 1536-well tissue-culture-treated plates using a multidrop combi dispenser. The plates were covered with stainless steel gasket lids. 2-3. The plates were cultured overnight at 37C with 5% CO2. Twenty-three nL of compounds (eight selected concentrations from the NPC / MIPE) or positive control (10 mM stock of bortezomib) in DMSO was transferred to each well of the assay plate using a pin tool (Kalypsys, San Diego, CA, USA). The final concentration of the compounds in the 5 uL assay volume ranged from 0.5 nM to 46 uM. 4-6. After 48 hours of incubation at 37C and 5% CO2, 4 uL of CellTilter-Glo luminescent substrate mix (Promega, Madison, WI, USA) was added to each well. Then the plates were incubated for 20 minutes at room temperature. 7. After incubation, luminescence was measured using a ViewLux plate reader (PerkinElmer, Waltham, MA, USA) with a clear filter was used to measure the number of metabolically competent cells. To determine compound activity in the qHTS assay, the titration-response data for each sample was plotted and modeled by a four-parameter logistic fit yielding IC50 and efficacy (maximal response) values. Raw plate reads for each titration point were normalized relative to positive control ([…], 100% inhibition) and DMSO-only wells (basal, 0%). REFERENCES: Inglese J, Shamu CE and Guy RK, Reporting data from high throughput screening of small molecule libraries, Nature Chemical Biology, 2007, 3(8): 438-441. doi.org/10.1038/nchembio0807-438.

**Q.** With `CC(O)CN1CCN(CC(=O)[O-])CCN(CC(=O)[O-])CCN(CC(=O)[O-])CC1.[Gd+3]` (stereo not given) as the compound, how does the Potency read?
**A.** inactive

**Q.** For `Cc1ccc(-c2nc3ccc(C)cn3c2CC(=O)N(C)C)cc1`, which Potency is on record?
**A.** inactive

**Q.** With `Cc1cccc(C)c1NC(=O)CN1CCCC1=O` as the compound, how does the Potency read?
**A.** inactive

**Q.** For `Cc1ccc(Cl)c(O)c1`, which Potency is on record?
**A.** inactive

**Q.** With `C[C@]12CC[C@@H]3[C@@H](CCC4=CC(=O)CC[C@@H]43)[C@@H]1CC[C@@H]2OC(=O)CCc1ccccc1` as the compound, how does the Potency read?
**A.** inactive

**Q.** Which Potency does the source give for `C=CCC1(C(C)CC)C(=O)NC(=O)NC1=O` (stereo not given) here?
**A.** inactive

**Q.** Which Potency does the source give for `COc1cccc(C(=O)CCN[C@@H](C)[C@H](O)c2ccccc2)c1` here?
**A.** 25.9 µM (active)

**Q.** With `CC[N+]1(CC)CCC(OC(=O)C(O)(c2ccccc2)c2ccccc2)C1` (stereo not given) as the compound, how does the Potency read?
**A.** inactive

**Q.** For `CS(=O)(=O)c1ccc(C(=O)C2C(=O)CCCC2=O)c([N+](=O)[O-])c1`, which Potency is on record?
**A.** inactive

**Q.** For `CN(C)[C@@H]1C(=O)C(C(N)=O)=C(O)[C@@]2(O)C(=O)C3=C(O)c4c(O)cccc4[C@@](C)(O)[C@H]3[C@H](O)[C@@H]12`, which Potency is on record?
**A.** inactive

**Q.** Which Potency does the source give for `CC[N+]1(CCOC(=O)C(O)(c2ccccc2)c2ccccc2)CCCCC1` here?
**A.** inactive

**Q.** With `CCOc1ccccc1-n1c(C(C)N2CCN(C(=O)COc3ccc(Cl)cc3)CC2)nc2ccccc2c1=O` (stereo not given) as the compound, how does the Potency read?
**A.** 0.891 µM (active)

**Q.** Which Potency does the source give for `Cc1ncc(OC[C@@]2(c3cccc(F)c3)C[C@H]2C(=O)Nc2ccc(F)cn2)c(C)n1` here?
**A.** inactive

**Q.** Which Potency does the source give for `CC(=O)OCC1=C(C(=O)O)N2C(=O)[C@@H](N)[C@H]2SC1` here?
**A.** inactive

**Q.** Which Potency does the source give for `C[C@@H]1CC2=CC(=O)CC[C@@H]2[C@H]2CC[C@@]3(C)[C@@H](CC[C@]3(C)O)[C@@H]21` here?
**A.** inactive

**Q.** For `C=CC[C@]1(O)CC[C@H]2[C@@H]3CCC4=CC(=O)CCC4=C3C=C[C@@]21C`, which Potency is on record?
**A.** inactive

**Q.** With `CNC(C)Cc1ccccc1OC` (stereo not given) as the compound, how does the Potency read?
**A.** inactive

**Q.** Which Potency does the source give for `CCc1ccc(C2CCNCC2)cc1` here?
**A.** inactive

**Q.** Which Potency does the source give for `CCCN1CCC[C@@H]2Cc3nc(N)ncc3C[C@H]21` here?
**A.** inactive

**Q.** Which Potency does the source give for `NCc1cccnc1` here?
**A.** inactive

**Q.** For `c1ccc(C2CC2)c(OCC2=NCCN2)c1`, which Potency is on record?
**A.** inactive

**Q.** With `CC(C)=CCOc1c2occc2cc2ccc(=O)oc12` as the compound, how does the Potency read?
**A.** inactive

**Q.** With `CCCOC(=O)c1cncn1C(C)c1ccccc1` (stereo not given) as the compound, how does the Potency read?
**A.** inactive

**Q.** For `CC(Cc1ccccc1)N(C)Cc1ccco1` (stereo not given), which Potency is on record?
**A.** inactive

**Q.** With `CCc1cc2c(s1)-n1c(C)nnc1CN=C2c1ccccc1Cl` as the compound, how does the Potency read?
**A.** inactive

**Q.** With `COP(=S)(OC)Oc1ccc(Sc2ccc(OP(=S)(OC)OC)cc2)cc1` as the compound, how does the Potency read?
**A.** inactive

**Q.** With `COP(=S)(OC)SCN1C(=O)c2ccccc2C1=O` as the compound, how does the Potency read?
**A.** inactive

**Q.** With `CCN(CC)C(=O)c1ccc(C2=CC3(CCNCC3)Oc3cccc(O)c32)cc1` as the compound, how does the Potency read?
**A.** inactive

**Q.** Which Potency does the source give for `O=C1CN=C(c2ccccc2)c2cc([N+](=O)[O-])ccc2N1` here?
**A.** inactive

**Q.** With `C[N+]1(C)[C@@H]2CC[C@H]1CC(OC(=O)C(CO)c1ccccc1)C2` (stereo not given in full) as the compound, how does the Potency read?
**A.** inactive

**Q.** With `CC(C)c1c(CN(C)C(C)Cc2ccccc2)n(C)n(-c2ccccc2)c1=O` (stereo not given) as the compound, how does the Potency read?
**A.** inactive

**Q.** Which Potency does the source give for `N=c1c2c(-c3ccccc3)c(-c3ccccc3)n(Cc3ccccc3)c2ncn1C1CCC(O)CC1` (stereo not given) here?
**A.** 8.91 µM (active)

**Q.** Which Potency does the source give for `CCN(C(C)=O)c1cccc(-c2ccnc3c(C#N)cnn23)c1` here?
**A.** inactive

**Q.** For `CCS(=O)(=O)C(C)(C)S(=O)(=O)CC`, which Potency is on record?
**A.** inactive

**Q.** With `CC1(C)CC(O)CC(C)(C)N1O` as the compound, how does the Potency read?
**A.** inactive

**Q.** With `OCCOc1ccccc1` as the compound, how does the Potency read?
**A.** inactive

**Q.** For `O=C1OC(c2ccc(O)c(S(=O)(=O)O)c2)(c2ccc(O)c(S(=O)(=O)O)c2)c2c(Br)c(Br)c(Br)c(Br)c21`, which Potency is on record?
**A.** inactive

**Q.** With `CC(C)C[C@H](CN)CC(=O)O` as the compound, how does the Potency read?
**A.** inactive

**Q.** For `CC1(N2CCC(n3c([C@@H]4CCCNC4)nc4ccccc43)CC2)CCCCCCC1`, which Potency is on record?
**A.** 17.8 µM (active)

**Q.** With `CN[C@@H](C)[C@H](O)c1ccccc1` as the compound, how does the Potency read?
**A.** inactive
